Among the test systems are NCI-H23 lung; NCI-H226 lung; NCI-H322M lung; HOP-62 NSCLC; NCI-H460 lung; NCI-H522 lung; A549/ATCC NSCLC; 786-0 renal; COLO 205 colon; DU-145 prostate.
What all share (assay): NCI-60 one-dose screen, 48 h (100 = growth as untreated, 0 = no growth, -100 = all killed)
What all share (conditions): 10 µM unless noted

The panel holds about 83,000 compounds, 20% with a hit somewhere; the sample as a whole holds those more often.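 Assay: single dose, 48 h. Readout: percent growth (0 = no net growth; negative = cell death). Active: <10.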 Values without a mark were called inactive. The source made the active and inactive calls.

Consider 14 compounds from PubChem BioAssay (NCI).

`Nc1nc(SCC2(CCl)COC2)c2[nH]cnc2n1`: the growth with NCI-H23 lung was 97.1%; with NCI-H226 lung, 100%; with NCI-H322M lung, 102%; in the assay with HOP-62 NSCLC, 89.7%; in the assay with NCI-H460 lung, 107%; with NCI-H522 lung, 80.2%. For the same compound, the growth with A549/ATCC NSCLC was 97.8%; with 786-0 renal, 99.4%; with COLO 205 colon, 106%; with DU-145 prostate, 116%.

For the compound `COc1ncc(-c2ccc3nccc(C#CCN4CCN(S(C)(=O)=O)CC4)c3c2)cc1NS(=O)(=O)c1ccc(F)cc1F`, the growth was 6.7% (active) in the assay on NCI-H23 lung; 9.35% (active) in the assay with NCI-H226 lung; -11.8% (active) in the assay on NCI-H322M lung; 9.92% (active) in the assay with HOP-62 NSCLC; 6.27% (active) in the assay on NCI-H460 lung; -1.57% (active) in the assay with NCI-H522 lung. The growth in the assay on A549/ATCC NSCLC is 5.73% (active); with 786-0 renal, -8.36% (active); in the assay with COLO 205 colon it was -55.1% (active); in the assay with DU-145 prostate, 17.9%.

Consider `CN(C)c1nc(-c2ccco2)n2nc(-c3ccco3)cc2n1`, for which the growth is 87.9% in the assay on NCI-H23 lung; 87.1% with NCI-H226 lung; 94% with NCI-H322M lung; 90.6% in the assay on HOP-62 NSCLC; 95.5% with NCI-H460 lung; 94.8% in the assay with NCI-H522 lung. Further, the growth in the assay on A549/ATCC NSCLC is 92.9%; with 786-0 renal it was 97.2%; with COLO 205 colon, 116%; in the assay with DU-145 prostate it was 121%.

Turning to `CCOC(=O)/C(=C/c1ccccc1)C(=O)c1ccccc1`, the growth in the assay on NCI-H23 lung was 82.4%; in the assay on NCI-H226 lung, 84.3%; in the assay with NCI-H322M lung it was 84.2%; with HOP-62 NSCLC it was 74.9%; with NCI-H460 lung, 88.3%; in the assay on NCI-H522 lung, 67.6%. Further, the growth is 79.8% with A549/ATCC NSCLC, 80.5% with 786-0 renal, 95.4% in the assay on COLO 205 colon and 50.3% in the assay with DU-145 prostate.

`CCOC(=O)C1=C(COCCN)NC(C)=C(C(=O)OC)C1c1ccccc1Cl` (stereo not given): the growth in the assay with NCI-H23 lung is 83.7%; in the assay on NCI-H226 lung, 91.9%; in the assay with NCI-H322M lung, 80.3%; in the assay on HOP-62 NSCLC, 89.7%; with NCI-H460 lung it was 60.3%; in the assay on NCI-H522 lung, 73.3%. Also, the growth was 71.8% in the assay on A549/ATCC NSCLC, 70.1% in the assay with 786-0 renal, -51.9% (active) in the assay with COLO 205 colon and 98.6% in the assay with DU-145 prostate.

`c1ccc(-c2nn[nH]n2)c(-c2ccc(CN3CCN(c4nsc5ccccc45)CC3)cc2)c1`: the growth in the assay on NCI-H23 lung was 85.7%; with NCI-H226 lung it was 105%; in the assay on NCI-H322M lung, 96.7%; with HOP-62 NSCLC, 110%; in the assay on NCI-H460 lung, 98.4%; with NCI-H522 lung, 69%. Also, the growth in the assay with A549/ATCC NSCLC is 98.6%; in the assay with 786-0 renal, 110%; in the assay with COLO 205 colon, 114%; in the assay on DU-145 prostate it was 97.5%.

As to `O=C(Nc1ccc(C2=NCCCN2)cc1)Nc1ccc(C2=NCCCN2)cc1`, the growth was 67.4% with NCI-H23 lung; 75% in the assay on NCI-H226 lung; 94.5% in the assay with NCI-H322M lung; 101% with HOP-62 NSCLC; 88.8% in the assay on NCI-H460 lung; 80.1% in the assay on NCI-H522 lung. The growth is 99.9% in the assay on A549/ATCC NSCLC, 84.3% with 786-0 renal, 128% in the assay on COLO 205 colon and 103% in the assay with DU-145 prostate.

In the case of `CCN1C2=C(SC(=S)C1=C1SC(C(=O)OC)=C(C(=O)OC)S1)SC(=Nc1ccc(OC)cc1)C2=O`, the growth was -42.5% (active) with NCI-H23 lung; -66.7% (active) in the assay with NCI-H226 lung; 48.4% in the assay with NCI-H322M lung; -13.7% (active) in the assay on HOP-62 NSCLC; -47.5% (active) with NCI-H460 lung; -15.2% (active) in the assay on NCI-H522 lung. Moreover, the growth in the assay with A549/ATCC NSCLC was 17.7%; in the assay with 786-0 renal it was -64.6% (active); with COLO 205 colon, -3.6% (active); with DU-145 prostate, -46.1% (active).

Turning to `Oc1ccccc1/C=N\Nc1ccccc1`, the growth is 87.5% in the assay with NCI-H23 lung; 39.4% in the assay on NCI-H226 lung; 59.9% in the assay with NCI-H322M lung; 65.6% in the assay on HOP-62 NSCLC; 30.9% in the assay with NCI-H460 lung; 10.5% with NCI-H522 lung. Further, the growth is 36.8% in the assay on A549/ATCC NSCLC, 43.3% with 786-0 renal, 115% in the assay on COLO 205 colon and 58.5% in the assay with DU-145 prostate.

For `COc1ccc(C(=O)Nc2nc(-c3ccc(Cl)cc3)cs2)cc1`, the growth with NCI-H23 lung is 114%; with NCI-H226 lung, 95.6%; in the assay on NCI-H322M lung, 86.8%; with HOP-62 NSCLC it was 90.8%; in the assay on NCI-H460 lung it was 105%; in the assay with NCI-H522 lung, 105%. Besides, the growth is 100% with A549/ATCC NSCLC, 108% with 786-0 renal, 102% in the assay on COLO 205 colon and 111% in the assay on DU-145 prostate.

Consider `CCOc1nc(-c2ccccc2)cc2c(O)c(-c3nnco3)[nH]c(=O)c12`, for which the growth is 63.1% in the assay with NCI-H23 lung; 64.2% in the assay with NCI-H226 lung; 65.3% in the assay on NCI-H322M lung; 47.9% in the assay on HOP-62 NSCLC; 28.2% in the assay on NCI-H460 lung; 5.8% (active) with NCI-H522 lung. In addition, the growth was 38.9% in the assay with A549/ATCC NSCLC, 57.9% in the assay on 786-0 renal, 72.2% in the assay with COLO 205 colon and 50.8% with DU-145 prostate.

Regarding `COc1ccc(-c2nn(-c3ccccc3)cc2/C=C2\SC(=S)N(CCc3ccc(O)cc3)C2=O)cc1`, the growth in the assay with NCI-H23 lung is 89.2%; in the assay with NCI-H226 lung, 86.7%; in the assay with NCI-H322M lung, 88.6%; with HOP-62 NSCLC it was 97.1%; in the assay with NCI-H460 lung, 81.7%; in the assay with NCI-H522 lung it was 64.7%. In addition, the growth with A549/ATCC NSCLC was 81.2%; in the assay with 786-0 renal it was 93.7%; in the assay with COLO 205 colon, 108%; in the assay with DU-145 prostate, 93.3%.

For the compound `O=[N+]([O-])c1cnc(Sc2ccncn2)c([N+](=O)[O-])c1`, the growth with NCI-H23 lung is 103%; in the assay on NCI-H226 lung, 99.6%; in the assay with NCI-H322M lung it was 108%; in the assay with HOP-62 NSCLC, 99.3%; with NCI-H460 lung, 100%; with NCI-H522 lung, -83.1% (active). The growth in the assay with A549/ATCC NSCLC is 97.6%; in the assay on 786-0 renal, 106%; with COLO 205 colon, -11.8% (active); in the assay on DU-145 prostate, 109%.

With `CN(C)c1ccc2[nH]c3c(C(N)=O)cc(=O)c(=O)c=3oc2c1`, the growth with NCI-H23 lung was 34.9%; in the assay with NCI-H226 lung, 87.7%; in the assay with NCI-H322M lung it was 109%; in the assay with HOP-62 NSCLC, 20.7%; in the assay with NCI-H460 lung it was 38.4%; in the assay on NCI-H522 lung, 11.2%. Also, the growth with A549/ATCC NSCLC was 33.8%; with 786-0 renal, 80.4%; in the assay with COLO 205 colon it was 101%; with DU-145 prostate, 71.9%.
